# Only some compounds are listed: those with a hit (about 8% of all), similar ones and a draw of the others.
# TSHR antag – blocks TSH signaling through the human TSH receptor | P16473 | TSHR-expressing cells, TSH-stimulated cAMP HTRF, 2 h; active compounds read low | activity change, negative = inhibition, % at 11.5 µM | 0.2% of 330,000 active;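 active = activity change below a set negative limit, meaning inhibition stronger than a set level, cut at about -70% in these data; inconclusive = activity change between two set negative limits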
# Target sequence (P16473 whole entry, looked up): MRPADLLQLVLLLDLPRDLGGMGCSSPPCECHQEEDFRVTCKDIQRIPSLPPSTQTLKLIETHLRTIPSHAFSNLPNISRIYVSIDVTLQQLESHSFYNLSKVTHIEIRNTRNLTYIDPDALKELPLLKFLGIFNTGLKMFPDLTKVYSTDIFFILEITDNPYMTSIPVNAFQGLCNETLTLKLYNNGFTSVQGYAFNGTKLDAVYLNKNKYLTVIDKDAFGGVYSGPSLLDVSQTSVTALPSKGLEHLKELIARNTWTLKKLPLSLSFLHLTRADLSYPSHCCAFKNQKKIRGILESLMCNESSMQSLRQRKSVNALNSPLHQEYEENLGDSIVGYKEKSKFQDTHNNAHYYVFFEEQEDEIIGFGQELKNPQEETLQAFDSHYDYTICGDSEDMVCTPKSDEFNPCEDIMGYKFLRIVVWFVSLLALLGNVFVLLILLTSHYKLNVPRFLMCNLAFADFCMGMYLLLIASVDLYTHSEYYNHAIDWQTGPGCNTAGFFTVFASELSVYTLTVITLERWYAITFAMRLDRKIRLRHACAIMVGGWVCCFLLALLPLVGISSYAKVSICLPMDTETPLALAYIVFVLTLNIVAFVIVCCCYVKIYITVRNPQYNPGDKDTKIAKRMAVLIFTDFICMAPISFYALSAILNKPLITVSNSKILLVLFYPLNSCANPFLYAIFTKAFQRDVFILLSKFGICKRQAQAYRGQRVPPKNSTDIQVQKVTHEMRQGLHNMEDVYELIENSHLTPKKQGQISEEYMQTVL
#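 Antagonism was scored as loss of TSH-driven cAMP in TSHR cells, stimulated with 4nM TSH (EC80) for 2 hours at 37 deg C and detected by homogeneous HTRF competition immunoassay.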
# RORgamma inh – ROR gamma (mouse) transcription inhibition; P51450; Potency, µM (doses to about 53.6 µM), inactives show top-dose activity change, negative = inhibition, actives largely listed as inhibitors; AID 2551; 5.4% of 310,000 active; Drosophila S2 Gal4-RORgamma UAS-luciferase reporter, 20 h; also: potency is read from the fitted curve at half-maximal effect; nearly all actives have a fitted effect of over 60% in size
#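 Luminescence from a UAS-regulated Photinus luciferase reporter in stably transfected Drosophila Schneider cells is measured; decreased signal marks ROR gamma inhibition. Fusion expression is induced by 700 uM copper sulfate for 20 hr.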
# Coupling enz – inhibits coupling enzyme system, counter-screen for aldolase hits; 0.67% of 290,000 active; coupling enzyme system counterscreen, AmpLite Red fluorescence; activity change, negative = inhibition, % at 58.2 µM, hits read low; in the data active = activity change below about -30%
#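 Fluorescence at 525 nm excitation and 598 nm emission measured inhibition of the coupled detection system without aldolase. Compounds (at 57.5 uM final) were preincubated 10 min at room temperature with coupling enzyme reagent before a 20 min substrate/AmpLite Red step.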
# ELG1 repair inh – blocks ELG1-dependent DNA repair in HEK293T cells. HEK293T ELG1-luciferase reporter, luminescence, 16 h; DNA damage induced by 5-fluorouridine. Potency, µM (titrated, usually from 46.1 µM), for the others: at the top dose activity change, negative = inhibition, hits mostly inhibitors. 2.3% of 330,000 active; also: potency is read from the fitted curve at half-maximal effect; nearly all actives have a fitted effect of over 55% in size
#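 HEK293T cells expressing luciferase-tagged ELG1 (2,000/well) received 5-Fluorouridine plus compound or DMSO for 16 hr at 37 °C. Luciferase was read by ONE-Glo luminescence after 30 min at room temperature.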
# Gal4-VP16 FLuc – inhibits Gal4-VP16 luciferase reporter, ROR gamma counter-screen; Drosophila S2 Gal4-VP16 UAS-luciferase, luminescence, 20 h; Potency, µM (series often up to 53.6 µM), inactives show at the highest dose activity, negative = inhibition, hits mostly inhibitors; 3.5% of 310,000 active;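 also: Gal4-VP16 expression switched on by copper sulfate through the metallothionein promoter; potency is read from the fitted curve at half-maximal effect; nearly all actives have a fitted effect of over 50% in size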
# * hit, by the source's call; ? = inconclusive; · = no result given; [ ] = remark or other dose. Unless noted, calls follow the shape of the dose curve; as a rule, active = well fitted curve in the direction sought with a large enough effect; inconclusive = small, poorly fitted or top-dose-only effect, or another doubt; inactive = no such curve, though single readings can be large; an effect the other way counts as inactive or inconclusive. % is scaled to controls: 0 for no effect and ±100 for the full control effect.
SMILES,TSHR antag,RORgamma inh,Coupling enz,ELG1 repair inh,Gal4-VP16 FLuc
O=C(NC(=S)Nc1ccc2c(c1)OCCO2)c1ccccc1F,-8,10µM*,0,?,?
O=C(CCC1CCCC1)Nc1ccc(C(=O)NCc2cccnc2)cc1,11,3%,0,16µM*,4%
N=C(N)SCc1ccc(Cl)cc1Cl,9,0%,3,10µM*,2%
Cc1ccc2[nH]c3c(c2c1)CN(C(=O)CN1CC(C)OC(C)C1)CC3 (stereo unspecified),-3,-42%,-33*,-3%,-1%
COC(=O)CN=Cc1c(C)[nH]n(-c2ccccc2)c1=O,3,0%,0,2%,5%
Cc1ccc(-c2ccc(/C=N/NC(=S)Nc3ccccc3)o2)cc1[N+](=O)[O-],-17,0.89µM*,-3,?,13µM*
COCC(=O)N1CCC2(CC1)CCN(c1cccc(-c3ccccc3)c1)CC2,·,9%,4,·,9%
COc1ccccc1-n1cc(-c2ccc(C)cc2)[nH]c1=S,3,2.8µM*,0,?,7.1µM*
COc1ccccc1CNc1ncnc2ccc(-c3ccc(C(=O)N(C)C)cc3)cc12,·,28%,-2,·,-3%
COc1ccccc1NS(=O)(=O)c1ccc2oc(SCC(C)=O)nc2c1,-12,?,0,-20%,?
Cc1c(C(=O)Nc2ccc(-c3nnc4n3CCCCC4)cc2)oc2c1ccc1ccccc12,-13,?,0,16µM*,?
OC(c1cccs1)c1nccc2ccccc12 (stereo unspecified),-7,-6%,-9,14%,5%
Cc1ccc(C(=O)Nc2nc3ccc(S(C)(=O)=O)cc3s2)s1,1,3.2µM*,0,?,?
O=C(CCS(=O)(=O)c1ccc(Cl)cc1)Nc1nnc(-c2cccs2)o1,-11,·,·,-3%,·
O=C(NCCC1=CCCCC1)C(=O)NCC1OCCCN1S(=O)(=O)c1cc(F)ccc1F (stereo unspecified),-96*,2%,1,?,-1%
COCCNC(=S)N1CCC(C(=O)c2ccc(C)cc2)CC1,11,0%,3,1%,4%
COc1ccc(/C(C)=N/Nc2nc(C)c(C(C)=O)s2)cc1,10,·,0,?,·
CCOC(=O)N1CCN(C(=O)CSc2ccc(-c3ccc(OC)c(OC)c3)nn2)CC1,-2,0%,0,?,-6%
Oc1ccc(Br)cc1-c1cc(-c2ccccc2Cl)[nH]n1,-11,2.8µM*,-3,?,-28%
COc1ccccc1-c1cn[nH]c1-c1ccc(OCc2ccccc2)cc1O,10,6.3µM*,-1,?,?
CC(=O)c1ccc(N2CCN(C(=S)Nc3cc(C)ccc3C)CC2)cc1,-4,?,-2,-6%,?
CC(NC(=O)c1ccco1)C(=O)N1CCN(S(=O)(=O)c2ccccc2C#N)CC1 (stereo unspecified),-14,·,·,15%,·
COC(=O)[C@H](C)NC(=O)[C@@H](C)CO,·,-3%[10 µM],2,·,-10%[10 µM]
CSCC[C@H](NC(=O)[C@H](CCCN=C(N)N)NC(=O)[C@@H]1CCCN1C(=O)[C@H](Cc1ccccc1)NC(=O)[C@H](C)NC(=O)[C@H](CC(C)C)NC(=O)[C@H](Cc1ccc(O)cc1)NC(=O)[C@H](CC(N)=O)NC(=O)[C@@H](N)CCSC)C(N)=O,·,5%,1,·,-9%
CCOC(=O)N1CCN(C(=O)CSc2ncnc3sccc23)CC1,15,·,·,3%,·
SMILES,TSHR antag,RORgamma inh,Coupling enz,ELG1 repair inh,Gal4-VP16 FLuc
COc1ccc(CCn2c(C)nc3c(c(=O)c4ccccc4n3C)c2=O)cc1,-8,-15%,-1,?,2%
Cc1cccc(C(=O)Nc2ccc(C(=O)/C=C/c3ccncc3)cc2)c1,-32,?,-5,?,13µM*
CCc1ccccc1NC(=S)N=Nc1c(O)n(C)c2ccc(S(=O)(=O)N3CCOCC3)cc12,-7,1.1µM*,-6,?,4.5µM*
CCOCCCNC(=O)C1CCN(S(=O)(=O)c2cc(Br)cc3c2N(C(=O)CC)CC3)CC1,0,-20%,2,?,-10%
CCC(C)[C@H](NS(=O)(=O)c1ccc(C)cc1)C(=O)N1CCC(C(=O)N2CCC(C(N)=O)CC2)CC1 (stereo partly specified),0,1%,2,-9%,-4%
CCN(CC)CCOC(=O)c1ccc(NC(=O)CCCN2C(=O)/C(=C\c3cccs3)SC2=S)cc1,17,11µM*,·,?,11µM*
O=C(/C=C/c1ccccc1Cl)Nc1ccc(-c2nnc3n2CCCCC3)cc1,-5,?,2,18µM*,-16%
CN(c1ccccc1)S(=O)(=O)c1ccc(C(=O)Nc2nnc(C3CC3)o2)cc1,9,0.32µM*,1,10µM*,1µM*
CCN(CC)S(=O)(=O)c1ccc(C(=O)Nc2cc(C)cc(C)c2)cc1,5,1%,1,-7%,11%
Cc1cc(C)n(-c2ncc(C#N)cn2)n1,7,-2%,0,6%,6%
Cc1ccc(NC(=O)c2ccc(COc3ccc4c(c3)CCC4)cc2)c(C)c1,-7,2.2µM*,5,?,8.9µM*
COc1ccc(-c2cc(C(F)F)n3ncc(C(=O)N4CCCc5ccccc54)c3n2)cc1,-6,-1%,2,-19%,-3%
Cc1ccc(S(=O)(=O)CCC(=O)OCC(=O)NC2CCS(=O)(=O)C2)cc1 (stereo unspecified),-2,·,·,11%,·
CCOc1cc(NC(=O)c2cccs2)c(OCC)cc1NC(=O)c1ccco1,-9,10%,0,4%,-3%
O=C(Nc1cccc([N+](=O)[O-])c1)c1cc2ccccc2cc1O,?,5µM*,-11,?,4.5µM*
O=C(Nc1ccc(Br)cn1)c1ccc2ccccc2c1,-14,3%,0,?,3%
CN(C)C(=O)c1ccc(-c2ccc3ncnc(N4CCC(C(=O)O)CC4)c3c2)cc1,·,-13%,-3,·,1%
Cc1ccc(C(=O)NCC(=O)Nc2ccccc2C(F)(F)F)cc1,10,5%,2,20%,-2%
CC(=O)c1ccc(OCC(=O)OCC(=O)NCc2ccco2)cc1,-15,·,·,10%,·
COc1cc2c(cc1CC=C(C)C)C(=O)C[C@@H](c1ccc(O)cc1)O2,·,-40%,1,·,11µM*
CC(=O)N1c2ccc(S(=O)(=O)NCCC(=O)NC3CCCC(C)C3C)cc2CC1C (stereo unspecified),53,37%,·,9.2µM*,-8%
CCC(CNc1cc(OC)cc2cccnc12)NC1CCCCC1 (stereo unspecified),9,16µM*,-29,-30%,?

# Screening data (PubChem)
